About 930 (0.42%) of roughly 220,000 compounds were called active. For the sample, actives were picked, then their nearest neighbours and some compounds at random. A number with no mark means an inactive call. Cut-off read from the data, not from the text of the source: active = inhibition above about 50%; inactive = the rest.
These compounds were tested against Glycoprotein 42 (Epstein-Barr virus (strain AG876)) (UniProt Q1HVG2) (assay: EBV glycoprotein 42 binding blockers – biochemical, uHTS, fluorescence polarization, primary screen (AID 1085)). Settings: Fluorescence polarization binding assay, mP read-out; stronger effect = higher value; tested at 21.74 µM.
Glycoprotein 42 (Epstein-Barr virus (strain AG876)), sequence (Q1HVG2 whole entry, looked up): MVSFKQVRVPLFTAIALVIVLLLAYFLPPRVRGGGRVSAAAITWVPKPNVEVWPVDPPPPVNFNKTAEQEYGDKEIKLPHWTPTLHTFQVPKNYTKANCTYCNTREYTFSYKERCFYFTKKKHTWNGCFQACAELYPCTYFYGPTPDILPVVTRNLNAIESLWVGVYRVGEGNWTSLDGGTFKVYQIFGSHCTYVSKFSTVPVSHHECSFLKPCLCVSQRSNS

| SMILES | inhibition |
| --- | --- |
| COc1cc(C(F)(F)F)nc2c(Br)c(C(C)(C)C)nn12 | -5.73% |
| Cc1cc(C)n2nc(C(=O)N3CCN(Cc4ccc5c(c4)OCO5)CC3)nc2n1 | -5.29% |
| COc1ccc(NC(=O)COc2ccc(C(=O)OCC(=O)N(C)C3CCS(=O)(=O)C3)cc2OC)cc1 (stereo unspecified) | -11.6% |
| Cc1ccc(C(=O)COC(=O)CCCC(=O)NC2CCCCC2)cc1[N+](=O)[O-] | 4.86% |
| COc1cccc(N(CC(=O)NCCSc2ccccn2)S(C)(=O)=O)c1 | -23.3% |
| CCOC(=O)/C(C#N)=C/c1ccc(N2CCCCC2)cc1 | -25.7% |
| Nc1ccc2nc3c(=O)[nH]c(=S)[nH]c3nc2c1 | 158% (active) |
| COC(=O)c1sccc1NN1C(=O)c2ccccc2C1=O | -6.24% |
| COc1ccc(C2C=C(c3ccc(Br)cc3)Nc3nc(NS(C)(=O)=O)nn32)cc1 (stereo unspecified) | 80.6% (active) |
| COc1ccc([N+](=O)[O-])cc1NC(=O)c1ccc(N(Cc2ccccc2C)S(C)(=O)=O)cc1 | -6.7% |
| O=C1c2ccccc2-c2ncnc3c(N4CCOCC4)cc(N4CCOCC4)c1c23 | 51.8% (active) |
| CSCC[C@H](NC(=O)NC1CCCC1)C(=O)O | -16.3% |
| O=C(CCCCCN1C(=O)c2cccc3cccc(c23)C1=O)NCc1ccco1 | -16.7% |
| CCN(CC)C(=O)Oc1ccc(Br)cc1C(=O)Nc1ccc(F)c(Cl)c1 | -10.6% |
| COc1ccc(/C(C)=N/NC(=O)CCC(=O)Nc2ccc(Cl)cc2Cl)c(OC)c1 | -0.68% |
| Cc1ccc(-c2nc(SCC(=O)Nc3ccccc3OC(F)F)c3c(C)c(C(=O)O)sc3n2)cc1 | 92.6% (active) |
| CCOC(=O)C1=C(c2ccccc2)N=C2SCC(=O)N2C1c1ccc(O)c(OC)c1 (stereo unspecified) | -7.62% |
| NC(=O)c1sc2nc3c(c(-c4ccccc4)c2c1N)CCC3 | 68.4% (active) |
| O=C(c1[nH]ncc1-c1ccc(Cl)cc1)C1CO1 (stereo unspecified) | -0.17% |
| CCOc1ccc(/C=C(/NC(=O)c2ccccc2)C(=O)NCCC(=O)O)cc1 | 8.99% |
| C=CCNc1cnn(-c2ccc(C)cc2)c(=O)c1Cl | 15.2% |
| COc1ccc2nc(N3CCCC(O)C3)c(C#N)cc2c1 (stereo unspecified) | 46.9% |
| O=c1c2cc3c(=O)n(CC4CCCO4)c(=O)c3cc2c(=O)n1CC1CCCO1 (stereo unspecified) | -9.61% |
| COc1ncnc2c1N=C1CC(C)(C)CC(N)=C1S2 | 81.4% (active) |

| SMILES | inhibition |
| --- | --- |
| O=C(Nc1ccc2c(c1)OCCO2)c1ccoc1 | -10.9% |
| C/C=C\C=C\C(=O)N1CC2(CC(c3cccc(NC(=O)/C(C)=C\C)c3)=NO2)C[C@H]1C(N)=O (stereo partly specified) | -17.9% |
| Cc1c(NC(=S)NCc2ccc(F)cc2)cccc1[N+](=O)[O-] | -0.91% |
| COc1cc(/C=N\Nc2nc(-c3cccs3)c(NC(C)=O)s2)ccc1O | -5.81% |
| O=C(Nc1cccnc1)c1ccc(Cl)c([N+](=O)[O-])c1 | -3.95% |
| O=C(N/N=C/c1ccc(Cl)cc1)c1nc2ccc([N+](=O)[O-])cc2c(=O)[nH]1 | 78.6% (active) |
| CCOC(=O)N1CC=C2C(C#N)=C(N)C(C#N)(C#N)[C@H](c3cccs3)[C@H]2C1 | 6.62% |
| CCCNc1c(N)c(=O)c1=O | 2.64% |
| Cc1ccc(S(=O)(=O)Nc2nc3ccccc3nc2N2CCc3ccccc3C2)cc1 | 8.67% |
| O=C(Cc1ccc(Br)cc1)N1CCN(c2ccccn2)CC1 | 4.9% |
| O=S(=O)(c1ccc(F)cc1)N1CCN(C(=S)NC2CCCC2)CC1 | -9.24% |
| CC1CCCN(S(=O)(=O)c2ccc(N(C(=O)c3cnccn3)C(C(=O)NC3CCCCC3)c3cccs3)cc2)C1 (stereo unspecified) | -17.8% |
| COc1ccc(N2C(=O)c3cccc4cccc(c34)C2=O)nn1 | 15.4% |
| COC(=O)CCCC1=CC2=CC(=O)C(C)(OC(=O)c3cccs3)C(=O)C2=CN1CC1CC1 (stereo unspecified) | 0.53% |
| O=S(=O)(Cc1cc(Sc2ccccc2)nc(-c2ccccc2)n1)c1ccccc1 | 3.74% |
| CC1=CC(=C(C#N)c2nc3ccccc3s2)C=C(C)N1c1ccc(F)cc1F | 176% (active) |
| CNC(=O)c1ccsc1NC(=O)c1ccc(S(=O)(=O)N2CCc3ccccc32)cc1 | 0.14% |
| NC1=NC(=O)C2(COC(c3ccccc3Cl)OC2)S1 (stereo unspecified) | -11.7% |
| CCN(CC)P(=O)(Nc1ccc(SC(F)F)cc1)c1ccc(N(C)C)cc1NC(=O)c1ccco1 (stereo unspecified) | -14.5% |
| C/C(CC(=O)N1CCN(C=O)CC1)=N\NC(=O)c1ccc(Br)cc1 | 8.36% |
| CCOc1cc(/C=C(\C#N)c2nc(-c3cccs3)c(NC(C)=O)s2)ccc1O | 93.2% (active) |
| Cc1oc2c(c1C(=O)N1CCOCC1)C(=O)c1ccccc1C2=O | -10.1% |
| Cc1nn(-c2cc(Cl)ccc2N)c(=O)c2ccccc12 | -22.9% |
| CCOC(=O)c1c(NC(=O)CNC2CCCc3ccccc32)sc(C(N)=O)c1C (stereo unspecified) | -9.07% |

| SMILES | inhibition |
| --- | --- |
| Cc1ccc(C(=O)NNc2ncnc3ccccc23)cc1 | -1.4% |
| Cn1c(=O)c(=O)n(C)c2cc(S(=O)(=O)NCCN3CCN(c4ccccc4F)CC3)ccc21 | -5.54% |
| N#C/C(=C\c1ccccc1C(F)(F)F)C(=O)Nc1ccccc1F | -19.9% |
| O=C(Nc1cn(-c2ccccc2)nc1-c1ccccc1)c1ccccc1 | -10.3% |
| COc1ccc(C2=CC(c3cccc(OC)c3)n3nnnc3N2)cc1 (stereo unspecified) | -13.3% |
| COC(=O)CSc1nccc(-c2cccs2)n1 | -13.3% |
| CSc1cc(C)n(-c2ccccc2C)c(=S)c1C(C)=O | -23.5% |
| COc1cccc(C(=O)Nc2ccc(N3CCCC3)cc2)c1 | -3.03% |
| COc1ccc(NC(=O)Cn2c(=O)n(Cc3ccco3)c(=O)c3ccccc32)cc1 | -3.89% |
| O=C(N/N=C/c1ccc(OCc2ccccc2)cc1)c1ccc(O)cc1 | -4.07% |
| CCOC(=O)N/N=C1\CC(C)S(=O)(=O)c2ccc(Cl)cc21 (stereo unspecified) | 0.18% |
| CCOC(=O)CC1C(=O)NCCN1c1nc2c(C)cccn2c(=O)c1/C=C1\SC(=S)N(C(C)CC)C1=O (stereo unspecified) | -14.8% |
| O=C(Nc1nnc(Cc2ccccc2)s1)c1cnccn1 | 58.2% (active) |
| Cc1ccc(C)c(SCc2nc3sc(C(=O)O)c(C)c3c(=O)[nH]2)c1 | -9.06% |
| O=C(Nc1ccc([N+](=O)[O-])cc1)C1CC12CCC2 (stereo unspecified) | 18.7% |
| CC(C)OC(=O)CN1C(=O)C(=O)c2ccccc21 | -5.73% |
| CC(=O)Nc1ccc(S(=O)(=O)N2CCN(C(=O)c3ccccc3F)CC2)cc1 | -7.73% |
| CCCN1CC=C2C(C#N)=C(N)C(C#N)(C#N)C(c3cc(OC)ccc3OC)C2C1 (stereo unspecified) | 36.5% |
| CCNc1nc(N)nc(-c2cc(Cl)ccc2OC)n1 | -10.6% |
| O=C(N/N=C/c1ccco1)c1csc2c1CCCC2 | -15.1% |
| CCOC(=O)C(C)n1nc(-c2ccccc2)c2ccccc2c1=O (stereo unspecified) | -6.93% |
| CCN(CC)c1ccc2oc(=O)c(C)nc2c1 | 51.1% (active) |
| CN1CCN(CCCCOc2ccccc2-c2ccccc2)CC1 | -24.1% |
| COc1ccc(N(CCC#N)S(=O)(=O)c2ccc(Cl)cc2)cc1 | -7.41% |

| SMILES | inhibition |
| --- | --- |
| COC(=O)CCSc1cc([N+](=O)[O-])cc2c1c(C1OCCS1)nn2-c1ccccc1 (stereo unspecified) | 24.1% |
| O=C1c2cccc3c([N+](=O)[O-])ccc(c23)C(=O)N1CC1CCCO1 (stereo unspecified) | 64.2% (active) |
| O=C(NCCN1C(=O)S/C(=C\c2cccnc2)C1=O)c1ccc(S(=O)(=O)N2CCCC2)cc1 | -22.6% |
| Nc1[nH]c(=S)nc2nc(-c3ccccc3)c(-c3ccccc3)nc12 | -1.95% |
| COC(=O)CCCC1=CC2=CC(=O)C(C)(OC(=O)c3cccs3)C(=O)C2=CN1CC(C)C (stereo unspecified) | 2.99% |
| Cc1ccc(NC(=S)Nc2ncccc2C)c(C)c1 | -9.14% |
| Cc1cc(N2CCN(S(=O)(=O)c3ccc(C)c(C)c3)CC2)c2ccccc2n1 | 12.3% |
| O=C(COc1ccc(/C=N/NC(=O)c2ccc(O)cc2)cc1)Nc1ccc([N+](=O)[O-])cc1 | 77.5% (active) |
| CN1CCc2nc(SC(C(=O)O)c3ccccc3)c(C#N)c(-c3cccs3)c2C1 (stereo unspecified) | 6.93% |
| O=C(N/N=C/c1ccc([N+](=O)[O-])cc1)c1c[nH]c2ccccc12 | -12.7% |
| COCCOC(=O)c1sc(=S)n(CCOC)c1N | 85.3% (active) |
| COC(=O)CCCC1=CC2=CC(=O)C(C)(OC(=O)c3cccs3)C(=O)C2=CN1c1cccc(C#N)c1 (stereo unspecified) | 78% (active) |
| CC(=O)c1ccc(-c2ccc(Cn3c(C)nc4cc(N)c(C)nc43)cc2)cc1 | 2.98% |
| N#Cc1cccc(Nc2c3c(nc4ccccc24)CCCC3)c1 | 5.27% |
| CCOc1cccc(=O)c2c(C)n(CC3CCCO3)c(C)c12 (stereo unspecified) | 14.8% |
| CC(=O)NC(NC(=S)Nc1c(C)n(C)n(-c2ccccc2)c1=O)C(Cl)(Cl)Cl (stereo unspecified) | -9.48% |
| CCN(CC)S(=O)(=O)c1ccc(N2CCOCC2)c(NC(=O)C2COc3ccccc3O2)c1 (stereo unspecified) | -2.58% |
| CCN(CC)c1ccc2cc(C(=O)O)c(=O)oc2c1 | -20.2% |
| CSc1cc(C)[nH]c(=O)n1 | 6.61% |
| Brc1ccc(C2=CC(c3ccco3)n3ncnc3N2)cc1 (stereo unspecified) | 105% (active) |
| CCOC(=O)c1sc(=S)n(-c2cccc(OC)c2)c1N | -17.2% |
| CN(C)c1ccc(Nc2c3c4c(cccc4n(C)c2=O)C(=O)c2ccccc2-3)cc1 | 51.7% (active) |
| Cc1cc(-c2nc(C)c(-c3nnc(SCC(=O)Nc4ccccc4)n3C)s2)no1 | -5.93% |
| CCCC[C@@H]1CN=C(N)N1CCc1cc(C(F)(F)F)cc(C(F)(F)F)c1 | -11.3% |

Reference: PubChem BioAssay AID1085 (Emory University Molecular Libraries Screening Center, 2008)
